Source: PubChem BioAssay
The entries come from a sample that favours hits as a whole.
Marburg entry inh – qHTS for inhibitors of binding or entry into cells for Marburg Virus; Marburg virus pseudotyped entry inhibition, cell reporter; Potency, µM (titrated, usually from 37.8 µM), for the others: at the top dose activity change, negative = inhibition, hits mostly inhibitors; actives 1.8% (n = 300,000); calls by dose curve; tested in HEK293 cells; also: potency is read from the fitted curve at half-maximal effect; % is scaled to controls: 0 for no effect and ±100 for the full control effect
Cycloheximide cs – Cycloheximide Counterscreen for Small Molecule Inhibitors of Shiga Toxin; max response, %; cell reporter, cycloheximide protein synthesis inhibition counterscreen; AID 2314, 2010; actives 12% (n = 300,000); in the data active = max response mostly above about 13%, no sharp cut-off; inactive = mostly below about 14%; also: read at 38.3 µM for the half of the compounds with a filed dose; 0% is about no effect
Shiga inhibitor – A qHTS for Small Molecule Inhibitors of Shiga Toxin | actives 9.2% (n = 290,000) | Vero cells, Shiga toxin protein synthesis inhibition reporter | AID 2315, 2010 | inhibition, % at 38.7 µM; in the data active = inhibition mostly above about 28%, no sharp cut-off; inactive = mostly below about 43%; also: 0% is about no effect
LASV entry inh – qHTS for Inhibitors of binding or entry into cells for Lassa Virus; Lassa virus pseudotype entry inhibition, cell reporter; Potency, µM (top dose mostly 37.9 µM), without a hit: at the highest dose activity change, negative = inhibition, most hits filed as inhibitors; actives 1.2% (n = 300,000); AID 540256, 2011; calls by dose curve; tested in HEK293 cells; also: potency is read from the fitted curve at half-maximal effect; % is scaled to controls: 0 for no effect and ±100 for the full control effect; nearly all actives have a fitted effect of over 50% in size
AMA1 RON2 block – qHTS for Inhibitors of AMA1-RON; Towards Development of Antimalarial Drug Lead: Primary Screen | Plasmodium falciparum AMA1 (3D7) - RON2 peptide interaction | AlphaScreen AMA1-biotinylated RON2 peptide binding | Potency, µM (series often up to 58.2 µM), without a hit: at the top dose activity change, negative = inhibition, most hits filed as inhibitors | actives 0.2% (n = 360,000) | AID 720542, 2013; active = well fitted inhibition curve with a large enough effect; inconclusive = small, poorly fitted or top-dose-only effect; inactive = no such curve, though single readings can be large or run the other way;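 also: potency is read from the fitted curve at half-maximal effect; 0% = vehicle wells and -100% = peptide control; nearly all actives have a fitted effect of over 45% in size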
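AMA1 (3D7) with his tag at 25 nM final met compounds first, then biotinylated RON2 peptide at 25 nM; detection used donor plus acceptor beads, 10 µg/mL apiece, read by AlphaScreen after 30 min at room temperature.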
Starred values were filed as active, the others as inactive; [ ] = remark or other dose.

`CCCCOc1ccc(N(CC(=O)NCc2ccccc2)C(=O)c2csnn2)cc1` gave Marburg entry inh 10%[46.1 µM], Cycloheximide cs 27, Shiga inhibitor 30*, LASV entry inh -14% and AMA1 RON2 block -3%.
`COc1ccc(OC)c2c(N3CC(C)OC(C)C3)cc(C(F)(F)F)nc12` (centres undefined) gave Marburg entry inh -18%, Cycloheximide cs 21*, Shiga inhibitor 78*, LASV entry inh 2% and AMA1 RON2 block -8%.
Cc1cccnc1CNC(=O)C1CCC(=O)N(CCc2cccc(F)c2)C1 (centres undefined) was read as Cycloheximide cs 15, Shiga inhibitor -25 and AMA1 RON2 block 7%.
Cn1c2ccc(CC(=O)O)cc2c2cc(CC(=O)O)ccc21 was read as Marburg entry inh 3%, Cycloheximide cs -2, Shiga inhibitor -11, LASV entry inh -7% and AMA1 RON2 block 1%.
`CC1OC(CC(=O)O)CC2=C1C(=O)c1c(O)cccc1C2=O` (centres undefined) gave Marburg entry inh 0.5µM*, LASV entry inh 0.56µM* and AMA1 RON2 block -17%.
Screening COc1ccc(/C=N/Nc2nc(N)cc(Cl)n2)cc1OC returned Marburg entry inh inconclusive, Cycloheximide cs 21*, Shiga inhibitor 46, LASV entry inh 1% and AMA1 RON2 block 68%.
COc1ccc(CN2CCCC(C(=O)c3ccc(Cl)cc3)C2)cc1Cn1cccn1 (centres undefined) was read as Marburg entry inh 2.8µM*, Cycloheximide cs 7, Shiga inhibitor -5, LASV entry inh 10µM* and AMA1 RON2 block -13%.
`Cc1cccc(Cn2c(=O)n(-c3ccc(Cl)c(Cl)c3)c(=O)c3c(C)c(C)sc32)c1` gave Marburg entry inh -5%[46.1 µM] and LASV entry inh 7%[46.1 µM].
`N/C(Cc1ccc([N+](=O)[O-])cc1)=N\OC(=O)c1ccccc1Br` gave Marburg entry inh inconclusive, Cycloheximide cs -2, Shiga inhibitor 18, LASV entry inh inconclusive and AMA1 RON2 block 3%.
For COc1ccc(CC(=O)N2N=C(c3ccncc3)CC2(O)C(F)(F)F)cc1 (centres undefined) the results were Cycloheximide cs 0, Shiga inhibitor -10 and AMA1 RON2 block 51%.
CCc1nnc(NC(=O)c2ccncc2)s1 was read as Marburg entry inh 13%, Cycloheximide cs -4, Shiga inhibitor 12, LASV entry inh 27% and AMA1 RON2 block 15%.
`N[C@@]1(C(=O)O)CO[C@H]2[C@H](C(=O)O)[C@H]21` gave Cycloheximide cs -5 and Shiga inhibitor 2.
`Oc1ccc(C=NNc2nc3ccccc3s2)c(O)c1` gave Marburg entry inh inconclusive, LASV entry inh inconclusive and AMA1 RON2 block 47%.
Screening O=C(CSc1ccc(Cl)cc1)N1N=CCC1c1ccccc1 (centres undefined) returned Marburg entry inh -39%, Cycloheximide cs 15, Shiga inhibitor 73*, LASV entry inh -7% and AMA1 RON2 block 6%.
`COc1ccc(Cn2ccc3nc(C)c(C(=O)Nc4cc(C)cc(C)c4)cc3c2=O)cc1` gave LASV entry inh 13%[46.1 µM].
Cc1ccccc1NC(=O)C1Cc2ccccc2CN1C(=O)c1ccco1 (centres undefined) was read as Marburg entry inh 7%, Cycloheximide cs 45*, Shiga inhibitor 77*, LASV entry inh 27% and AMA1 RON2 block 4%.
`CCc1nc(SCC(=O)c2ccc(Cl)s2)c2oc3ccccc3c2n1` gave Marburg entry inh inconclusive, Cycloheximide cs 46*, Shiga inhibitor 89*, LASV entry inh 18% and AMA1 RON2 block 4%.
For CCC(=O)N1CCC1(C)C(=O)NCc1ccccc1SC (centres undefined) the results were AMA1 RON2 block 14%.
Screening O=C(Cn1cnc2c(NCc3ccccc3)ncnc21)NCCCc1ccccc1 returned AMA1 RON2 block 6%.
`COc1ccc(NC(=S)NC(C)Cc2cccs2)cc1` (centres undefined) gave Cycloheximide cs 29*, Shiga inhibitor 68* and AMA1 RON2 block -5%.
Screening CCc1ccc(CN(C)C(=O)CCc2nnc(Cc3cccc(C)c3)o2)nc1 returned Marburg entry inh 6%[46.1 µM], Cycloheximide cs 2, Shiga inhibitor 23, LASV entry inh 5%[46.1 µM] and AMA1 RON2 block -10%.
`O=C(/C=C/c1ccco1)Nc1cccnc1Cl` gave Cycloheximide cs 46*, Shiga inhibitor 157* and AMA1 RON2 block -8%.
Screening CCOc1ccc(/C=C/C(=O)Oc2ccccc2)cc1 returned Marburg entry inh inconclusive, Cycloheximide cs -2, Shiga inhibitor -2, LASV entry inh -4% and AMA1 RON2 block -22%.
